Screening results (PubChem BioAssay)
GPR151 activ: human GPR151 activation; PathHunter beta-arrestin GPR151 cells, luminescence; activation, % at 11.2 µM; 650,000 tested, 1% active; AID 1508602; in the data active means activation above about 4.9%;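 further: 0% = median of compound wells and 100% = cells with positive control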
FBW7 activator: human FBW7 E3 ligase activation, primary screen; 650,000 tested, 0.13% active; normalized activity (activation), % at 26.1 µM; AID 1259310; AlphaScreen FBW7–phospho-cyclin E peptide binding, activator screen; in the data active means normalized activity above about 1.9%;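 further: purified mutant Fbw7 with reduced substrate affinity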
Target sequence (Q969H0 whole entry, looked up): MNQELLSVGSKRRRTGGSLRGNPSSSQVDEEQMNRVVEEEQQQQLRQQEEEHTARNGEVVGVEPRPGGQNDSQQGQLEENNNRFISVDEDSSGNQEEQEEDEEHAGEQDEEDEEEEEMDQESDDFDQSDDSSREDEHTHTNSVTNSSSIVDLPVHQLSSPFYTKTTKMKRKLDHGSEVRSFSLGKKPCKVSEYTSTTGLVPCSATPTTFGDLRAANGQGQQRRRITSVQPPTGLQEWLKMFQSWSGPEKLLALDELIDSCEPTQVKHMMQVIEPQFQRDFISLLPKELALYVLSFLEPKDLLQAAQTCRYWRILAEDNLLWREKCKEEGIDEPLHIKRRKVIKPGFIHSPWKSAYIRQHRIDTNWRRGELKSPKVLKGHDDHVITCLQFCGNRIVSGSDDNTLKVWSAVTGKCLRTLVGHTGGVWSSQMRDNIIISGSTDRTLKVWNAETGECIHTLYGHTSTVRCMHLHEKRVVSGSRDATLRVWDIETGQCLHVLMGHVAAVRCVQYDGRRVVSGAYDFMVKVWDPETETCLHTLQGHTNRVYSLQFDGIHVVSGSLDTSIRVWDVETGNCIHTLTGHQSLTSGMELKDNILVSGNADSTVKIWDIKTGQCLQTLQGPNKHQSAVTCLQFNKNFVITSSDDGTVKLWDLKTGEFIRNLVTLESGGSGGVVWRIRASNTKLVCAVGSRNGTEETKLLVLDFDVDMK
TEAD-YAP inh: TEAD-YAP interaction inhibition; HEK-TIYL cells, TEAD-Gal4/YAP UAS-luciferase luminescence; inhibition, % at 9.12 µM; 640,000 tested, 1.4% active; AID 1259422; in the data active means inhibition above about 32%;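 further: 0% = median of test compound wells and 100% = reference inhibitor wells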
MITF inh: blocks human microphthalmia-associated transcription factor; O75030; AlphaScreen MITF homodimerization, bead proximity signal; inhibition, % at 2.6 µM; 650,000 tested, 0.91% active; AID 1259374; in the data active means inhibition above about 50%;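 further: 0% = vehicle wells with protein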
MITF confirm: confirmation of human MITF inhibitors; inhibition, % at 2.6 µM; shares compounds with MITF inh; AlphaScreen MITF homodimerization, biotin/His-MITF beads; 4,700 tested, 16% active; AID 1259372;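 active means inhibition above a cutoff derived from the DMSO control wells, cut at about 28% in these data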;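 further: 0% = MITF dimer wells with DMSO only; inhibitors lower the bead chemiluminescence by keeping MITF from dimerizing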
AlphaScreen DR: optically interferes with AlphaScreen signal in dose response. AlphaScreen optical interference counterscreen, cell-free. AID 1259373. shares compounds with MITF inh. IC50, µM. 480 tested, 6% active; call rule not given here
AS interf ctr: AlphaScreen optical interference, counter-screen | LysRS AlphaScreen counterscreen, signal interference, triplicate | AID 1259376 | inhibition, % at 2.6 µM | 4,700 tested, 7.6% active | shares compounds with MITF inh;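 active means inhibition above a cutoff derived from the DMSO control wells, cut at about 30% in these data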
An asterisk follows results filed as active; . = no result shown. Most compounds without a hit are left out; they make up all but 3.5% or so of the library.

SMILES	GPR151 activ	FBW7 activator	TEAD-YAP inh	MITF inh	MITF confirm	AS interf ctr	others
O=C(c1ccccc1F)N(Cc1ccccc1)c1ccccn1	-0.4	-0.1	10.7	71.2*	7.9	18.4
CCc1c(C)nc2ncnn2c1N1CCC(C(=O)Nc2ccc(C)cc2)CC1	-0.7	-0.1	11.8	8.7	.	.
CCC[C@@H]1NC(=O)[C@H]2CN(C(=O)NC3CCCCC3)CCN2C1=O	0.7	0.1	4.9	76.7*	71.1*	-10.1	AlphaScreen DR=>6.48
O=C(c1ccccc1)c1ccc(OCCCCN2CCOCC2)cc1	-1.8	0.6	-3.5	47.6	.	.
Cc1cc(C)cc(NC(=O)Cn2ncc3c2-c2ccccc2OC3)c1	2.3	-0.2	-0.4	-5.5	.	.
COc1ccc(C(=O)NC2CC3CCC2C3)cc1OC (centres undefined)	0.4	0.2	-8.9	3.0	.	.
N#C/C(=C\c1nn(CCO)c(N)c1C#N)c1ccc(Cl)cc1Cl	-0.3	0.1	-1.6	63.3*	-6.0	-1.1
COc1ccccc1N1CCN(CC(=O)c2ccc(F)cc2)CC1	0.6	0.0	2.6	68.9*	5.0	8.0
Fc1ccc(-c2cc(NCCCN3CCOCC3)nc(-c3ccccn3)n2)cc1	-1.2	-0.7	9.8	-13.3	.	.
COc1cccc(-c2n[nH]c3c2C(c2ccc(C)cc2)NC3=O)c1 (centres undefined)	0.8	0.0	1.6	-2.8	.	.
Clc1ccccc1CN1CCN(CC2CC3C=CC2C3)CC1 (centres undefined)	0.1	-0.1	5.3	73.8*	-5.0	1.8
O=C1CCC(CCNCCOc2ccc(F)cc2)N1Cc1cccc(Cl)c1 (centres undefined)	-0.5	-0.1	-2.8	70.9*	0.6	3.0
CCc1ccc(CN2CCN(Cc3ccc4ccccc4c3)CC2)cc1	-0.6	-0.2	-2.0	64.0*	-0.4	0.8
OCCNc1cc(-c2cccs2)ncn1	1.3	0.5	-16.6	55.8*	53.0*	2.6	AlphaScreen DR=>6.01
c1ccn2cc(CN3CCCCC3)nc2c1	-0.4	0.0	3.5	82.1*	-13.1	0.4
O=C(COC(=O)CN1C(=O)c2cccc([N+](=O)[O-])c2C1=O)Nc1cccc2ccccc12	-1.2	0.4	31.3	3.8	.	.
O=C(CSCc1ccc(Cl)cc1)N/N=C/c1ccc2c(c1)OCO2	0.2	0.0	4.0	16.5	.	.
O=C(O)COc1ccc(-n2cccc2)cc1	-1.1	-0.2	-1.0	74.0*	50.1*	-3.8	AlphaScreen DR=>6.48
CN1CCN(C(=O)c2ccc(-c3nc(NCc4nc5ccccc5[nH]4)c4ncn(-c5ccccc5)c4n3)cc2)CC1	0.5	0.0	12.5	9.3	.	.
COC(=O)c1ccc(NC(=O)CN2CCN(CC#N)CC2)cc1	-0.9	0.3	-6.8	71.0*	9.8	-2.6
COc1ccc(CN2CCN(Cc3ccccc3C)CC2)c(OC)c1	0.0	0.1	9.6	82.9*	9.6	3.9
Cc1cc(N/N=C/c2cc([N+](=O)[O-])ccc2O)nc(-c2ccccc2O)n1	0.1	-0.1	77.4*	-11.6	.	.
CCNc1nc(NCCOc2ccccc2)c2ncn(C3CCCCC3)c2n1	3.3	-0.2	-13.8	54.2*	2.7	7.1
COc1ccc(CN2CCN(C(=O)c3cc(OC)c(OC)c(OC)c3)CC2)c(OC)c1	0.0	-0.1	1.4	38.1	.	.
CSc1ccc(CN2CCOc3ccc(CN4CCN(C(C)=O)CC4)cc3C2)cc1	1.0	0.0	36.6*	88.5*	3.3	-1.7
SMILES	GPR151 activ	FBW7 activator	TEAD-YAP inh	MITF inh	MITF confirm	AS interf ctr	others
COc1ccc(C(=O)N/N=C/c2cc(OC)ccc2O)cc1	0.7	0.0	-2.0	26.1	.	.
CCOC(=O)c1cnn(-c2ccc(Cl)nn2)c1/N=C/N(C)C	-0.4	0.1	0.6	-4.0	.	.
C=CCNC(=O)c1ccc(OCC(=O)C2CC2)cc1	-0.4	0.0	-0.6	-0.3	.	.
O=[N+]([O-])c1ccc(OCCCN2CCCCCC2)cc1	0.0	0.1	6.6	29.9	.	.
COc1ccc(Oc2ccc(N3C(=O)c4cccc([N+](=O)[O-])c4C3=O)cc2)cc1	-0.8	0.0	0.3	6.3	.	.
CCOC(=O)c1c(NC(=O)c2ccc(S(=O)(=O)N3CCCc4ccccc43)cc2)sc(C)c1C	0.2	0.2	-5.5	5.0	.	.
CC(C)(C)NCCOCCOc1ccccc1-c1ccccc1	1.4	0.0	-4.7	63.3*	-1.7	0.1
